Records with an inconclusive call do not appear. Active and inactive are the calls of the source. Unless noted, the call rests on the fitted dose curve; in most records, active means well fitted curve in the direction sought with a large enough effect in the repeat runs; inconclusive means weak or mixed curves; inactive means no such curve, though single readings can be large; an effect the other way counts as inactive or inconclusive.
Assays:
[1] = qHTS assay for small molecule agonists of the p53 signaling pathway (AID 651631; calls by dose curve; further: nearly all actives have a fitted effect of over 15% in size)
Summary of the method: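 p53RE-bla HCT-116 cells; compounds 16 h, 37 °C; LiveBLAzer B/G FRET substrate 2 h RT; fluorescence intensity read-out, qHTS format.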

[2] = qHTS assay for small molecules that induce genotoxicity in human embryonic kidney cells expressing luciferase-tagged ATAD5 (AID 651632); further: nearly all actives have a fitted effect of over 15% in size
Summary of the method: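 Luminescent reporter readout, HEK293T ATAD5-luc line: 16 hr drug exposure (37C, 5% CO2) followed by Amplite, 30 min RT.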

[3] = qHTS assay for small molecule agonists of the p53 signaling pathway - cell viability (AID 651633; calls by dose curve;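 further: p53RE-bla HCT reporter cells with a stable beta-lactamase p53 reporter; series mostly up to about 83 µM; nearly all actives have a fitted effect of over 30% in size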)
Summary of the method: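 p53RE-bla cells, seeded at 4,000 per well and rested 5 h at 37 C/5% CO2, received compounds in DMSO for 16 h at 37 C. CellTiter-Glo was then added, and luminescence was read after 30 min at room temperature to gauge cytotoxicity.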

[4] = qHTS assay for small molecules that induce genotoxicity in human embryonic kidney cells expressing luciferase-tagged ATAD5 - cell viability (AID 651634; calls by dose curve; further: nearly all actives have a fitted effect of over 25% in size)
Summary of the method: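 Viability read: CellTiter-Fluor fluorescence, 30 min at 37C. Cells: HEK293T, luciferase-tagged ATAD5. Exposure: 15.5 hr, 37C, 5% CO2, compound or DMSO vehicle.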

[5] = qHTS assay for small molecule disruptors of the mitochondrial membrane potential - cell viability (AID 720634; calls by dose curve;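 further: human HepG2 liver cancer cells; series mostly up to about 83 µM; nearly all actives have a fitted effect of over 20% in size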)
Summary of the method: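 HepG2, 1 hr compound, 37 C. ATP luminescence via CellTiter-Glo, 30 min RT, same well as m-MPI.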

[6] = qHTS assay for small molecule disruptors of the mitochondrial membrane potential (AID 720635)
Summary of the method: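 HepG2 cells (2,000/well) attached overnight at 37C, then took compound for 1 hr at 37C, 5% CO2. Mito-MPS dye was added for 30 min; fluorescence was read at 490/535 nm (monomers) and 540/590 nm (aggregates).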

[7] = qHTS assay to test for compound auto fluorescence at 590 nm (red) in HepG2 cells (AID 720674)
Summary of the method: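 Rose Bengal sodium served as the red fluorophore standard. HepG2 monolayers (overnight attachment, MEM with 10% FBS) were exposed to test compounds for 1 hr at 37 C and read at Ex 540/Em 590 nm.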

[8] = qHTS assay to test for compound auto fluorescence at 460 nm (blue) in HEK293 cells (AID 720678)
Summary of the method: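 After cell attachment (4-5 hr, 37C), compounds were pinned onto HEK293 monolayers in 10% dialyzed FBS medium. The blue channel (405/460 nm) was read following overnight culture. Equivalency was calculated against triamterene.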

[9] = qHTS assay to test for compound auto fluorescence at 590 nm (red) in HEK293 cells (AID 720679)
Summary of the method: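 Plates of HEK293 cells (10% dialyzed FBS) are treated with 23 nL compound or DMSO vehicle after a 4-5 hr attachment period, incubated overnight at 37C, and read for red fluorescence at 540/590nm.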

[10] = qHTS assay to test for compound auto fluorescence at 535 nm (green) in HEK293 cells (AID 720680)
[11] = qHTS assay to test for compound auto fluorescence at 460 nm (blue) in HEK293 cell free culture (AID 720681)
Summary of the method: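 Test compounds were pinned into cell-free culture medium (DMEM with 10% FBS) and fluorescence was read directly at Ex/Em 405/460 nm. Signals were expressed as fluorescence equivalents of triamterene, with DMSO vehicle as control.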

[12] = qHTS assay to test for compound auto fluorescence at 535 nm (green) in HEK293 cell free culture (AID 720682)
Summary of the method: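 Cell-free medium (DMEM, 10% FBS) receives compound or DMSO by pintool. Plate read directly at Ex 485/Em 535 nm. Signal converted to fluorescein equivalency.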

[13] = qHTS assay to test for compound auto fluorescence at 590 nm (red) in HEK293 cell free culture (AID 720683)
Summary of the method: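 Tox21 10K library compounds were pinned into cell-free DMEM with 10% FBS and fluorescence was read at excitation 540 nm. Activity is expressed as Rose Bengal sodium equivalency.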

[14] = qHTS assay to test for compound auto fluorescence at 460 nm (blue) in HepG2 cell free culture (AID 720685)
Summary of the method: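 Compound (23 nL) or DMSO pinned into cell-free MEM with 10% FBS; blue fluorescence read at 405/460 nm excitation/emission, expressed as auto-fluorescence equivalency to triamterene.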

[15] = qHTS assay to test for compound auto fluorescence at 535 nm (green) in HepG2 cell free culture (AID 720686)
[16] = qHTS assay to test for compound auto fluorescence at 460 nm (blue) in HepG2 cells (AID 720687)
Summary of the method: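 Cells (2,000/well in MEM with 10% FBS) attached overnight at 37 C, then were exposed to compound or DMSO for 1 hr at 37 C, 5% CO2. Fluorescence read at Ex/Em 405/460 nm, expressed as triamterene-equivalent signal.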

[17] = target: Glucocorticoid receptor (Homo sapiens) (UniProt P04150); assay: qHTS assay to identify small molecule agonists of the glucocorticoid receptor (GR) signaling pathway (AID 720691; active means well fitted activation curve with a large enough effect in the signal ratio in the repeat runs, not every such curve was filed as active; the % refers to the signal ratio)
Chain of Glucocorticoid receptor (Homo sapiens) (P04150 whole entry, looked up): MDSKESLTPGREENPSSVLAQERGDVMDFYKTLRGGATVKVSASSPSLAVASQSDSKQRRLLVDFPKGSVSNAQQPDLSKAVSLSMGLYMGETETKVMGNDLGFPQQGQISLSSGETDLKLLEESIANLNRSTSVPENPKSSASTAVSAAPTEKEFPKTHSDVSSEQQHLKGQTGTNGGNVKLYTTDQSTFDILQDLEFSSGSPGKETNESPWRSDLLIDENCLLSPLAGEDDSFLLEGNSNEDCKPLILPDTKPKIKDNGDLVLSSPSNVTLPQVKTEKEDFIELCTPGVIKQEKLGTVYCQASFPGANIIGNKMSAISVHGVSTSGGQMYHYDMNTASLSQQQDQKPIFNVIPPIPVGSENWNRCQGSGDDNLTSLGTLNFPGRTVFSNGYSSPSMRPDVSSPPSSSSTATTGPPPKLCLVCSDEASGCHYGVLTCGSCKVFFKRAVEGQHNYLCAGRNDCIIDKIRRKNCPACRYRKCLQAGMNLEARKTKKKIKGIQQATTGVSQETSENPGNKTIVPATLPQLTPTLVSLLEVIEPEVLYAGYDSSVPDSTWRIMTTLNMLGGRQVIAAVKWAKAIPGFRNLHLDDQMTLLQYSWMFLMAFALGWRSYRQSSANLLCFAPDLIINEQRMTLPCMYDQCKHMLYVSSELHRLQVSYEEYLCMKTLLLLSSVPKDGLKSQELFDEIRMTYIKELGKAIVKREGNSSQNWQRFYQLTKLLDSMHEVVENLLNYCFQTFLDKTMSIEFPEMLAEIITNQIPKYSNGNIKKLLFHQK
Summary of the method: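 qHTS in GR-bla HeLa cells: 4 h settling at 37 C/5% CO2, 18 h compound incubation at 37 C, 2 h LiveBLAzer B/G FRET substrate at room temperature, fluorescence intensity measured.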

[18] = target: Glucocorticoid receptor (Homo sapiens) (UniProt P04150); assay: qHTS assay to identify small molecule antagonists of the glucocorticoid receptor (GR) signaling pathway (AID 720692; active means well fitted inhibition curve with a large enough effect in the signal ratio in the repeat runs, not every such curve was filed as active; the % refers to the signal ratio)
Summary of the method: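 Inhibition of glucocorticoid signalling is measured in HeLa cells with a GRE-controlled beta-lactamase reporter; cells are co-treated with compound and 5 nM dexamethasone (final) for 18 h before FRET substrate readout.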

[19] = qHTS assay to test for compound auto fluorescence at 535 nm (green) in HepG2 cells (AID 720675)
[20] = qHTS assay to test for compound auto fluorescence at 590 nm (red) in HepG2 cell free culture (AID 720684)
Summary of the method: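 Red fluorescence (540 nm excitation, 590 nm emission) was measured after compound transfer into cell-free MEM supplemented with 10% FBS. Values are equivalencies against Rose Bengal sodium.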

Measured: Potency

[N-]=[N+]=[N-]
not listed: [19] | [20]
inactive: all other assays above

O=NN1CCCCCCC1
inactive: all assays above

CCc1cccc(C)c1N(C(=O)CCl)C(C)COC (stereo not given)
not listed: [10] | [17] | [18] | [20]
inactive: all other assays above

CC(C)C1(C)N=C(c2nc3ccccc3cc2C(=O)O)NC1=O (stereo not given)
not listed: [10]
inactive: all other assays above

COC(=O)c1ccccc1C(=O)OC
not listed: [19]
inactive: all other assays above

ClCCBr
not listed: [10] | [17] | [18] | [20]
inactive: all other assays above

O=c1n(Cl)c(=O)n(Cl)c(=O)n1Cl
not listed: [20]
inactive: all other assays above

BrCCBr
not listed: [10] | [19]
inactive: all other assays above

Source: PubChem BioAssay (Tox21)
